These results are taken from PubChem BioAssay.

The nature of one assay: NFkB reporter suppression in cystic fibrosis bronchial cells – cell-based, uHTS hits, panel, cytotoxicity readout, dose response (AID 624344). The settings on record: CF bronchial epithelial cells, PAF-induced NFkB reporter inhibition, with PAF, run 1; at 79 µM (top of the series) unless noted.
`C[C@H]1Cn2cnc(C(=O)Nc3cccc(Cl)c3)c2C(=O)N1`: the inhibition was determined as 105%.

As to `CN(C)c1ccc(C(C(=O)NC2CCCCC2)N(Cc2ccco2)C(=O)c2snc(C(N)=O)c2N)cc1` (centres undefined), the inhibition worked out at 105%.

With `C/C(=N/NC(=O)c1cccs1)c1ccc(NC(=O)COc2ccc(Cl)cc2)cc1`, the inhibition turned out to be 87%.

Turning to `CC1(C)Cc2c(ccc3ccccc23)C(=O)N1`, the inhibition was 106%.

Regarding `CC1CCc2sc3ncnc(N4CCOCC4)c3c2C1` (centres undefined), the inhibition is 112%.

In the case of `C[C@@H]1CN([C@H](C)CO)C(=O)c2cc(NC(=O)Nc3ccc(C(F)(F)F)cc3)ccc2O[C@H]1CN(C)S(=O)(=O)c1ccc(Cl)cc1`, the inhibition stood at 86.7%.

For `Cc1ccccc1S(=O)(=O)Cc1ccc(C(=O)N2CCN(c3cccc(C)c3C)CC2)o1`, the inhibition stood at 103%.

In the case of `C=C(C)[C@@H]1CCC2(C(=O)O)CC[C@]3(C)[C@H](CC[C@@H]4[C@@]5(C)CCC(=O)C(C)(C)[C@@H]5CC[C@]43C)[C@@H]12` (some centres undefined), the inhibition came to 86.7%.

Turning to `COc1ccc(/C=N/NC(=O)c2[nH]c3ccc(Br)cc3c2-c2ccccc2)cc1`, the inhibition is 88.4%.

In the case of `COc1ccc2cc3c(N)nn(C(=O)c4ccccc4[N+](=O)[O-])c3nc2c1`, the inhibition was 101%.

On to `CC(=O)c1ccc(NC(=O)Nc2ccc3c(c2)N(C)C(=O)CS3)cc1`, for which the inhibition was 98.3%.

With `Cc1ccc(S(=O)(=O)Nc2ccc3cc([N+](=O)[O-])ccc3c2[N+](=O)[O-])cc1`, the inhibition amounted to 109%.

Regarding `O=C(OC1CCOC1=O)c1ccccc1C(=O)c1ccc(Cl)c([N+](=O)[O-])c1` (centres undefined), the inhibition amounted to 98.5%.

Take `O=[N+]([O-])c1ccc(O)c(C2CCCCC2)c1`: the inhibition worked out at 117%.

With `Fc1ccc(Nc2ccnc(Nc3ccc(F)cc3)n2)cc1`, the inhibition turned out to be 113%.

Take `c1ccc2c(c1)Nc1ccncc1S2`: the inhibition amounted to 114%.

Turning to `Cc1ccsc1CN(C)c1ncnc2ccc(-c3ccoc3)cc12`, the inhibition is 91.6%.

As for `Cc1c(C(=O)OCC(C)C)[nH]c2c1C(=O)CC(c1ccco1)C2` (centres undefined), the inhibition was determined as 97.4%.

As to `O=C(Nc1ccc(F)cc1)Nc1ccc(N2CCCC2)c(S(=O)(=O)Nc2ccccc2Cl)c1`, the inhibition worked out at 111%.

Consider `CCC(=O)c1ccc(O)c(CC=C(C)C)c1`, for which the inhibition is 114%.

With `CC(=O)NC(CC(C)C)C(=O)NC(Cc1ccccc1)C(=O)CCl` (centres undefined), the inhibition was 97.3%.

With `NC(=O)c1cc2ccc(O)cc2oc1=Nc1ccccc1`, the inhibition is 92.3%.

In the case of `COc1ccc(-n2c(C)c(C(C)=O)c3cc(O)ccc32)cc1`, the inhibition stood at 117%.

As to `CCn1c2ccccc2c2cc(/C=N/O)ccc21`, the inhibition worked out at 114%.

Test in the next assay: as above
The settings on record: CF bronchial epithelial cells, PAF-induced NFkB reporter inhibition, with PAF, run 2; at 79 µM (top of the series) unless noted.
Consider `Cc1ccnc(NC(=O)CSc2cc(=O)n(C)c3ccccc23)c1`, for which the inhibition is 110%.

Regarding `COC(=O)c1c(C)n(-c2ccc(OC)cc2)c2ccc(O)cc12`, the inhibition was found to be 94.9%.

On to `C[C@@H]1CN([C@H](C)CO)C(=O)c2cc(NC(=O)Nc3ccc(C(F)(F)F)cc3)ccc2O[C@H]1CN(C)S(=O)(=O)c1ccccc1`, for which the inhibition is 110%.

As to `Cc1ccc(S(=O)(=O)N2[C@@H](c3ccc(C(C)(C)C)cc3)C(C(=O)O)=CC[C@H]2c2ccc(C(C)C)cc2)cc1`, the inhibition was found to be 115%.

Consider `CN(Cc1ccco1)c1ncnc2ccc(-c3ccoc3)cc12`, for which the inhibition amounted to 101%.

For `CN(C)c1ccc(Nc2ncnc3ccc(Br)cc23)cc1`, the inhibition is 118%.

With `Cc1ccc(CNc2ncnc3ccc(-c4ccc(CO)o4)cc23)o1`, the inhibition is 99.1%.

Take `COc1ccc(-c2csc(/C(C#N)=C\c3ccc(O)c([N+](=O)[O-])c3)n2)cc1OC`: the inhibition is 102%.

Regarding `Cc1ccc(NC(=O)c2nc[nH]c2C(=O)NCCCNC(=O)c2[nH]cnc2C(=O)Nc2ccc(C)cc2)cc1`, the inhibition was 95.2%.

In the case of `Cc1ccc(C(C(=O)NCc2ccccc2)N(Cc2cccs2)C(=O)c2ccc3c(c2)OCCO3)cc1` (centres undefined), the inhibition is 98.3%.

Regarding `CC(=O)Oc1c(Br)cc(N(C(C)=O)S(=O)(=O)c2ccccc2)c2ccccc12`, the inhibition was found to be 88.1%.

With `C/C(=N\Nc1cc(N2CCOCC2)ncn1)c1cccc([N+](=O)[O-])c1`, the inhibition was found to be 95.3%.

For the compound `Cc1cccc(N=c2oc3cc(O)ccc3cc2C(N)=O)c1`, the inhibition is 80%.

As to `CC(=O)OCCN1c2ccccc2Sc2cnccc21`, the inhibition worked out at 109%.

`CC(=O)OCCCNc1cc(Sc2ccc(Cl)cc2)c2nonc2c1[N+](=O)[O-]`: the inhibition stood at 113%.

Consider `CC1CCN(CC(CS(=O)(=O)c2ccc([N+](=O)[O-])cc2)N2CCC(C)CC2)CC1` (centres undefined), for which the inhibition amounted to 104%.

As to `C[C@H]1Cn2cnc(C(=O)Nc3cccc(Cl)c3)c2C(=O)N1`, the inhibition was found to be 104%.

As to `CN(C)c1ccc(C(C(=O)NC2CCCCC2)N(Cc2ccco2)C(=O)c2snc(C(N)=O)c2N)cc1` (centres undefined), the inhibition was determined as 102%.

`C/C(=N/NC(=O)c1cccs1)c1ccc(NC(=O)COc2ccc(Cl)cc2)cc1`: the inhibition amounted to 72.9%.

In the case of `CC1(C)Cc2c(ccc3ccccc23)C(=O)N1`, the inhibition worked out at 111%.

In the case of `CC1CCc2sc3ncnc(N4CCOCC4)c3c2C1` (centres undefined), the inhibition came to 101%.

For `C[C@@H]1CN([C@H](C)CO)C(=O)c2cc(NC(=O)Nc3ccc(C(F)(F)F)cc3)ccc2O[C@H]1CN(C)S(=O)(=O)c1ccc(Cl)cc1`, the inhibition came out at 92.7%.

Turning to `Cc1ccccc1S(=O)(=O)Cc1ccc(C(=O)N2CCN(c3cccc(C)c3C)CC2)o1`, the inhibition was found to be 114%.

On to `C=C(C)[C@@H]1CCC2(C(=O)O)CC[C@]3(C)[C@H](CC[C@@H]4[C@@]5(C)CCC(=O)C(C)(C)[C@@H]5CC[C@]43C)[C@@H]12` (some centres undefined), for which the inhibition was 102%.

On to `COc1ccc(/C=N/NC(=O)c2[nH]c3ccc(Br)cc3c2-c2ccccc2)cc1`, for which the inhibition was found to be 71.3%.

On to `COc1ccc2cc3c(N)nn(C(=O)c4ccccc4[N+](=O)[O-])c3nc2c1`, for which the inhibition was found to be 111%.

Consider `CC(=O)c1ccc(NC(=O)Nc2ccc3c(c2)N(C)C(=O)CS3)cc1`, for which the inhibition was found to be 106% [at 19.8 µM].

For the compound `Cc1ccc(S(=O)(=O)Nc2ccc3cc([N+](=O)[O-])ccc3c2[N+](=O)[O-])cc1`, the inhibition was determined as 101%.

Turning to `O=C(OC1CCOC1=O)c1ccccc1C(=O)c1ccc(Cl)c([N+](=O)[O-])c1` (centres undefined), the inhibition turned out to be 105%.

In the case of `O=[N+]([O-])c1ccc(O)c(C2CCCCC2)c1`, the inhibition stood at 103%.

On to `Fc1ccc(Nc2ccnc(Nc3ccc(F)cc3)n2)cc1`, for which the inhibition was 101%.

As to `c1ccc2c(c1)Nc1ccncc1S2`, the inhibition turned out to be 106%.

Consider `Cc1ccsc1CN(C)c1ncnc2ccc(-c3ccoc3)cc12`, for which the inhibition worked out at 93.8%.

With `Cc1c(C(=O)OCC(C)C)[nH]c2c1C(=O)CC(c1ccco1)C2` (centres undefined), the inhibition stood at 61.5%.

As to `O=C(Nc1ccc(F)cc1)Nc1ccc(N2CCCC2)c(S(=O)(=O)Nc2ccccc2Cl)c1`, the inhibition was determined as 89.3%.

Consider `CCC(=O)c1ccc(O)c(CC=C(C)C)c1`, for which the inhibition is 97.8%.

In the case of `CC(=O)NC(CC(C)C)C(=O)NC(Cc1ccccc1)C(=O)CCl` (centres undefined), the inhibition turned out to be 104%.

As to `NC(=O)c1cc2ccc(O)cc2oc1=Nc1ccccc1`, the inhibition amounted to 95.2%.

With `COc1ccc(-n2c(C)c(C(C)=O)c3cc(O)ccc32)cc1`, the inhibition was found to be 95.2%.

`CCn1c2ccccc2c2cc(/C=N/O)ccc21`: the inhibition stood at 105%.

For orientation: inhibition means the drop in the measured response relative to a control, in per cent.
